Data taken from the supplement of paper PMC10849652.
Of roughly 8,800 targets only a part is listed; those with a hit were picked by preference. About 0.5% of all pairs of compound and target were hits.

What was measured:
Test in all cases: log2 fold change, soluble protein after heating vs DMSO (PISA); higher = thermal stabilisation; K562 lysate, 10 uM; active = over 0.2 and 3.5 SD of the protein, either way, in both replicates (recomputed)
erlotinib = compound: C#Cc1cccc(Nc2ncnc3cc(OCCOC)c(OCCOC)cc23)c1 [erlotinib]
How it was run: (§1)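 Pellets of K562 cells were dounce-homogenised in PBS pH 7.4 with 1 mM MgCl2, and the crude extract was held at 1 mg/mL protein for a 30 min treatment with 10 μM compound. Aliquots were heated for 3 min over 48°C-58°C and pooled before NP-40 was added to 0.5% at 4°C. The supernatant from 21,000xg for 90 min was quantified by TMTpro 16plex LC-MS/MS with channel sums equalised. Values are reported from duplicates as log-two fold change in thermal stability relative to solvent controls.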

[1] = compound: C/C(=N\NC(=O)C1=CC(=CC=C1)S(=O)(=O)N2CCOCC2)/C3=C(C=CC(=C3)Cl)O
How it was run: as §1

[2] = compound: C1=CC(=CC=C1C2=NC3=C(N2)C=C(C=C3)C(=O)N)OC4=CC=C(C=C4)Cl
How it was run: as §1

[3] = compound: C1=CC2=C(C=CC(=C2)/C=C\3/C(=O)NC(=NCC4=CC=CS4)S3)N=C1
How it was run: as §1

[4] = compound: C1=CC2=NC=CN=C2C=C1/C=C/3\C(=O)NC(=O)S3
How it was run: as §1

[5] = compound: C1=CC=C(C=C1)C2=NC(=C(N2)C3=CC=NC=C3)C4=CC(=C(C=C4)Cl)O
How it was run: as §1

[6] = compound: C1=CC=C2C(=C1)C3=NNC4=CC=CC(=C43)C2=O
How it was run: as §1

[7] = compound: C1CCN(C1)C(=O)NC2=CC=CC(=C2)NC3=NC=C(C(=N3)NCCC4=CN=CN4)Br
How it was run: as §1

[8] = compound: C1CN(CCC1(CC2=CC=C(C=C2)Cl)N)C3=NC=NC4=C3C=CN4
How it was run: as §1

IRAK-1-4 Inhibitor I = compound: C1COCCN1CCN2C3=CC=CC=C3N=C2NC(=O)C4=CC(=CC=C4)[N+](=O)[O-] [IRAK-1-4 Inhibitor I]
How it was run: as §1

Measured: log2 fold change

NUP133 (UniProt Q8WUM0)
inactive: erlotinib 0.01 | [1] -0.016 | [2] 0.006 | [3] 0.019 | [4] -0.018 | [5] 0.017 | [6] -0.023 | [7] -0.04 | [8] 0.015 | IRAK-1-4 Inhibitor I 0.026

NACC1 (UniProt Q96RE7)
inactive: erlotinib -0.006 | [1] 0.038 | [2] 0.036 | [3] -0.023 | [4] -0.004 | [5] 0.01 | [6] -0.011 | [7] 0.023 | [8] -0.014 | IRAK-1-4 Inhibitor I 0.009

NELFA (UniProt Q9H3P2)
inactive: erlotinib -0.04 | [1] -0.018 | [2] 0.002 | [3] 0.047 | [4] 0.007 | [5] 0.007 | [6] -0.009 | [7] 0.011 | [8] -0.001 | IRAK-1-4 Inhibitor I -0.017

NUMBL (UniProt Q9Y6R0)
inactive: erlotinib 0.031 | [1] 0.028 | [2] 0.175 | [3] -0.244 | [4] -0.025 | [5] -0.007 | [6] -0.038 | [7] -0.095 | [8] -0.045 | IRAK-1-4 Inhibitor I -0.084

NFIC (UniProt P08651)
inactive: erlotinib 0.014 | [1] 0.063 | [2] -0.044 | [3] 0.025 | [4] 0.001 | [5] -0.084 | [6] -0.082 | [7] -0.016 | [8] -0.032 | IRAK-1-4 Inhibitor I 0.052

MSH2 (UniProt P43246)
inactive: erlotinib 0.003 | [1] 0.018 | [2] -0.028 | [3] 0.028 | [4] 0.013 | [5] 0.017 | [6] -0.019 | [7] -0.01 | [8] 0.012 | IRAK-1-4 Inhibitor I -0.009

MYO1D (UniProt O94832)
inactive: erlotinib 0.01 | [1] -0.064 | [2] -0.022 | [3] 0.004 | [4] 0.006 | [5] 0.01 | [6] -0.083 | [7] 0.015 | [8] 0.031 | IRAK-1-4 Inhibitor I -0.027

NFKBIE (UniProt O00221)
inactive: erlotinib 0.014 | [1] -0.009 | [2] -0.117 | [3] 0.059 | [4] -0.022 | [5] 0.059 | [6] -0.026 | [7] -0.078 | [8] 0.081 | IRAK-1-4 Inhibitor I 0.119

ORC2 (UniProt Q13416)
inactive: erlotinib -0.004 | [1] -0.006 | [2] -0.006 | [3] 0.009 | [4] 0.015 | [5] 0.006 | [6] -0.022 | [7] 0 | [8] -0.024 | IRAK-1-4 Inhibitor I -0.034

MTHFD1L (UniProt B7ZM99)
inactive: erlotinib 0.026 | [1] -0.001 | [2] 0 | [3] -0.007 | [4] 0.033 | [5] -0.006 | [6] -0.057 | [7] -0.004 | [8] 0.002 | IRAK-1-4 Inhibitor I -0.013

MTHFD1, A0A384N5Y3
Chain of MTHFD1, A0A384N5Y3 (A0A384N5Y3 whole entry, looked up): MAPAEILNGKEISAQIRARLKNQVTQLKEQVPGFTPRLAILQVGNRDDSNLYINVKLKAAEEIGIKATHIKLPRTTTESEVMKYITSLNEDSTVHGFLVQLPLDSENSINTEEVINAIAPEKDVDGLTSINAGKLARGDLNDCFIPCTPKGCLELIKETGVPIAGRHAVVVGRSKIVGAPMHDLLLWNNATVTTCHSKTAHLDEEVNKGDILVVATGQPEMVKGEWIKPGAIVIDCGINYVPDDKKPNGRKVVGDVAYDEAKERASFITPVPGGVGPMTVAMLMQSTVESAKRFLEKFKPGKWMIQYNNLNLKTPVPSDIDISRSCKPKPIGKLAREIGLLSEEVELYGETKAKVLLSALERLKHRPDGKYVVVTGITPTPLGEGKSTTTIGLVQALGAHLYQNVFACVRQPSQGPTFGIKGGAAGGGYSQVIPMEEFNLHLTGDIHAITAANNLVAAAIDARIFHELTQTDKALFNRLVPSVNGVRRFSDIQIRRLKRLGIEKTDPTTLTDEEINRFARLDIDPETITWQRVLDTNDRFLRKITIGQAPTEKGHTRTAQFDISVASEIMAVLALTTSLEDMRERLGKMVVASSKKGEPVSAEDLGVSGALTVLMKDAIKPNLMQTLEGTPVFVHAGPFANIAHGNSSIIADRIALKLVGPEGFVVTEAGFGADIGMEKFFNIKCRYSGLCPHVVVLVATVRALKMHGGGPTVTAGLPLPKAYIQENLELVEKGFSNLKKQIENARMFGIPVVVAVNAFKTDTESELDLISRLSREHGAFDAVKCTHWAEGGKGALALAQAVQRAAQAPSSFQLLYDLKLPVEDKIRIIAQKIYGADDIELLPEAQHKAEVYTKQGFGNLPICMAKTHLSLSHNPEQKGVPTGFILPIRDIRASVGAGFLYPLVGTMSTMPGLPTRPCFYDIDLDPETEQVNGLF
inactive: erlotinib 0.024 | [1] 0.041 | [2] -0.004 | [3] 0.04 | [4] 0.029 | [5] 0.02 | [6] -0.039 | [7] 0.021 | [8] 0.015 | IRAK-1-4 Inhibitor I 0.002

PANK4 (UniProt Q9NVE7)
inactive: erlotinib 0.013 | [1] -0.012 | [2] 0.003 | [3] 0.051 | [4] 0.033 | [5] 0.003 | [6] -0.052 | [7] -0.002 | [8] 0.018 | IRAK-1-4 Inhibitor I 0.018

NQO1 (UniProt P15559)
inactive: erlotinib -0.033 | [1] 0.081 | [2] 0.055 | [3] -0.08 | [4] -0.02 | [5] -0.022 | [6] -0.192 | [7] 0.005 | [8] 0.006 | IRAK-1-4 Inhibitor I -0.017

NGLY1 (UniProt Q96IV0)
Chain of UniProt Q96IV0 (Q96IV0 whole entry, looked up): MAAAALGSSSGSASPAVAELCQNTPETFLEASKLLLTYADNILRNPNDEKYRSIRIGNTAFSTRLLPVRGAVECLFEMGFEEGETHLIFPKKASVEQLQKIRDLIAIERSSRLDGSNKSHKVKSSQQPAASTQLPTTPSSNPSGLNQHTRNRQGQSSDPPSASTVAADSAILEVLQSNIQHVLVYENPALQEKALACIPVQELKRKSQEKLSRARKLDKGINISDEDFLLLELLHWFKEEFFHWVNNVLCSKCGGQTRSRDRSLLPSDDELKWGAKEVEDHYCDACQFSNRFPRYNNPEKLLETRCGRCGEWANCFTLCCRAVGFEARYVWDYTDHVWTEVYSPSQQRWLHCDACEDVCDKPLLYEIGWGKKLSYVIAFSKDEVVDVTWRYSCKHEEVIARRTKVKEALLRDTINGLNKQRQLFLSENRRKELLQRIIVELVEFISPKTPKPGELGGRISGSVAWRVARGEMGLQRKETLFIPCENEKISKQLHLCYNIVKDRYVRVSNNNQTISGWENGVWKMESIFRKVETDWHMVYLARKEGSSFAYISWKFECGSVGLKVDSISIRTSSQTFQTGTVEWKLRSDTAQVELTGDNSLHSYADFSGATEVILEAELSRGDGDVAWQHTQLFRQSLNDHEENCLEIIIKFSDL
inactive: erlotinib 0.022 | [1] -0.064 | [2] -0.031 | [3] -0.01 | [4] -0.009 | [5] 0.009 | [6] -0.063 | [7] -0.001 | [8] -0.011 | IRAK-1-4 Inhibitor I -0.024

NONO (UniProt Q15233)
inactive: erlotinib 0.021 | [1] -0.048 | [2] 0 | [3] -0.006 | [4] -0.017 | [5] 0.025 | [6] -0.027 | [7] 0.014 | [8] 0.002 | IRAK-1-4 Inhibitor I 0.005

MTCH2 (UniProt Q9Y6C9)
Chain of UniProt Q9Y6C9 (Q9Y6C9 whole entry, looked up): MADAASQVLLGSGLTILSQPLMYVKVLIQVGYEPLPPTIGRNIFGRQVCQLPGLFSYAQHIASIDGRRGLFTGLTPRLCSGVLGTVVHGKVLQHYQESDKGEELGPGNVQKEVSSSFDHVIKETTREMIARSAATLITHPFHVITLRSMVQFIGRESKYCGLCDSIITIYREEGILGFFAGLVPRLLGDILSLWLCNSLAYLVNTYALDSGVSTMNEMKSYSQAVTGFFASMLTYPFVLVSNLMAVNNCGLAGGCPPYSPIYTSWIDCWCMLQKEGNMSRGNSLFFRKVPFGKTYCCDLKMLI
inactive: erlotinib 0.004 | [1] 0.051 | [2] -0.081 | [3] -0.032 | [4] -0.06 | [5] -0.004 | [6] -0.031 | [7] -0.033 | [8] -0.011 | IRAK-1-4 Inhibitor I 0.027

PAK1 (UniProt Q13153)
Chain of UniProt Q13153 (Q13153 whole entry, looked up): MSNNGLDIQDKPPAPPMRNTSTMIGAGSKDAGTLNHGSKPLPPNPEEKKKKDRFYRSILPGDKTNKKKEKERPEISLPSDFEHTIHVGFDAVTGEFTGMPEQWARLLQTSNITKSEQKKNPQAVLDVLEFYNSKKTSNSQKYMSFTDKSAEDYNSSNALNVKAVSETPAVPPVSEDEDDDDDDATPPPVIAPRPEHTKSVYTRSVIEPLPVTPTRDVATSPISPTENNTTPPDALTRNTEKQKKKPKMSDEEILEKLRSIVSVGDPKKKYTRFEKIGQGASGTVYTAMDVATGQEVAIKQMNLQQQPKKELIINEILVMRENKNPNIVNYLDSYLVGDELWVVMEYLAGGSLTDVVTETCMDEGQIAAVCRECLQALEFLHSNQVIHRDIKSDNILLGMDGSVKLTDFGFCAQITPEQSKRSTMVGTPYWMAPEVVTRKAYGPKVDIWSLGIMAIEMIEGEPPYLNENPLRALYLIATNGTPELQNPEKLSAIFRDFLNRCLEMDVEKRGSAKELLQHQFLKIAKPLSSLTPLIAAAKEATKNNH
inactive: erlotinib 0.043 | [1] 0.018 | [2] 0.01 | [3] -0.017 | [4] 0.01 | [5] -0.014 | [6] 0.018 | [7] 0.028 | [8] 0.041 | IRAK-1-4 Inhibitor I -0.007

NCAPD2 (UniProt Q15021)
inactive: erlotinib 0.011 | [1] 0.011 | [2] -0.005 | [3] 0.032 | [4] -0.009 | [5] -0.016 | [6] -0.025 | [7] -0.007 | [8] -0.005 | IRAK-1-4 Inhibitor I -0.001

NCAPH2 (UniProt Q6IBW4)
inactive: erlotinib -0.031 | [1] -0.085 | [2] 0.011 | [3] -0.012 | [4] 0.026 | [5] 0 | [6] -0.005 | [7] -0.038 | [8] 0.042 | IRAK-1-4 Inhibitor I 0.009

NSL1 (UniProt Q96IY1)
Chain of UniProt Q96IY1 (Q96IY1 whole entry, looked up): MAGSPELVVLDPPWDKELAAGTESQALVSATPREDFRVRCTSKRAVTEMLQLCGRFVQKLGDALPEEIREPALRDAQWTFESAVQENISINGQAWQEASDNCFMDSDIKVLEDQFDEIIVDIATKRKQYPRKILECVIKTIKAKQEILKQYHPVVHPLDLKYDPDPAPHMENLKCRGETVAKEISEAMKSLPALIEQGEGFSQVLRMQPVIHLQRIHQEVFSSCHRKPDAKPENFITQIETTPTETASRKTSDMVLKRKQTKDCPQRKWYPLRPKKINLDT
inactive: erlotinib 0.01 | [1] -0.004 | [2] 0.015 | [3] -0.001 | [4] -0.002 | [5] 0.01 | [6] 0.077 | [7] 0.001 | [8] -0.015 | IRAK-1-4 Inhibitor I 0.026

OPA1 isoform 2 (UniProt O60313)
Chain of UniProt O60313 (O60313 whole entry, looked up): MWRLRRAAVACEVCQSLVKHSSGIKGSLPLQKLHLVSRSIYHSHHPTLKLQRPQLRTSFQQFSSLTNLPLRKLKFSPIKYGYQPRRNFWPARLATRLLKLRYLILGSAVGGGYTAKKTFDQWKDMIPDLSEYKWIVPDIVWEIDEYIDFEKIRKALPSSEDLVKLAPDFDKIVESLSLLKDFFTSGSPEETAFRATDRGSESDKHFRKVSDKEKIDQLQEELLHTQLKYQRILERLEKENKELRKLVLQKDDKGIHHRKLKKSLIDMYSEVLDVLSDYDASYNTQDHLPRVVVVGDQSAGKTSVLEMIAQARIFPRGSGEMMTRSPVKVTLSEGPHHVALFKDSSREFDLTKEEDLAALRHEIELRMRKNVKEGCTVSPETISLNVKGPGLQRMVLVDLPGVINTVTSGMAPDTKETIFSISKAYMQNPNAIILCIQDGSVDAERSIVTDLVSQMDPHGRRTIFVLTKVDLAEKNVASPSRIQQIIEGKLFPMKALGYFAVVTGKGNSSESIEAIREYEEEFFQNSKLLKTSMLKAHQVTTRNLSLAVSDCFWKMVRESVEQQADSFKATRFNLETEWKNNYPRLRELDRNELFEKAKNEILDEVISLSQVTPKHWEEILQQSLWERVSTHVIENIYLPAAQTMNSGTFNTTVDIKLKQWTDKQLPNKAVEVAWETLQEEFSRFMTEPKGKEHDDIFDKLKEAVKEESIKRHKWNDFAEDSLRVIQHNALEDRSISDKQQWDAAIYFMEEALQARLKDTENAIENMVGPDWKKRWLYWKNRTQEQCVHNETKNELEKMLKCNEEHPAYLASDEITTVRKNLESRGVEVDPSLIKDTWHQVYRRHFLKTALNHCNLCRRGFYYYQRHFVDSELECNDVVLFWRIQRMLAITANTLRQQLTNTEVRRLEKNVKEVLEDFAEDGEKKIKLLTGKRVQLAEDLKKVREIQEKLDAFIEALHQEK
inactive: erlotinib 0.003 | [1] 0.03 | [2] -0.078 | [3] 0.024 | [4] 0.01 | [5] -0.022 | [6] -0.026 | [7] -0.015 | [8] 0.021 | IRAK-1-4 Inhibitor I 0.003

NUCB2 (UniProt P80303)
Chain of UniProt P80303 (P80303 whole entry, looked up): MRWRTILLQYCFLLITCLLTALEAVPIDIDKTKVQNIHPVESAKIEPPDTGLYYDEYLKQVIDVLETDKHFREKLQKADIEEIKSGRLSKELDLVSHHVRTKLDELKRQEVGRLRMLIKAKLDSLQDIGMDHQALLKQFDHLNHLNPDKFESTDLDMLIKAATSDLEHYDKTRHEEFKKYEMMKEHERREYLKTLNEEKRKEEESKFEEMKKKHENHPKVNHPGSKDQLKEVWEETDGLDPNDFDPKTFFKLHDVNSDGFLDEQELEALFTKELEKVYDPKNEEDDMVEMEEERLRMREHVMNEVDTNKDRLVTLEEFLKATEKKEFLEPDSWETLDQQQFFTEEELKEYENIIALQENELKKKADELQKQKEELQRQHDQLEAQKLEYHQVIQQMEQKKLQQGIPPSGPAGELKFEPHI
inactive: erlotinib -0.003 | [1] 0.018 | [2] 0.014 | [3] -0.018 | [4] 0.011 | [5] -0.015 | [6] -0.017 | [7] 0.003 | [8] 0.003 | IRAK-1-4 Inhibitor I 0.007

ORC3 isoform 2 (UniProt Q9UBD5)
Chain of UniProt Q9UBD5 (Q9UBD5 whole entry, looked up): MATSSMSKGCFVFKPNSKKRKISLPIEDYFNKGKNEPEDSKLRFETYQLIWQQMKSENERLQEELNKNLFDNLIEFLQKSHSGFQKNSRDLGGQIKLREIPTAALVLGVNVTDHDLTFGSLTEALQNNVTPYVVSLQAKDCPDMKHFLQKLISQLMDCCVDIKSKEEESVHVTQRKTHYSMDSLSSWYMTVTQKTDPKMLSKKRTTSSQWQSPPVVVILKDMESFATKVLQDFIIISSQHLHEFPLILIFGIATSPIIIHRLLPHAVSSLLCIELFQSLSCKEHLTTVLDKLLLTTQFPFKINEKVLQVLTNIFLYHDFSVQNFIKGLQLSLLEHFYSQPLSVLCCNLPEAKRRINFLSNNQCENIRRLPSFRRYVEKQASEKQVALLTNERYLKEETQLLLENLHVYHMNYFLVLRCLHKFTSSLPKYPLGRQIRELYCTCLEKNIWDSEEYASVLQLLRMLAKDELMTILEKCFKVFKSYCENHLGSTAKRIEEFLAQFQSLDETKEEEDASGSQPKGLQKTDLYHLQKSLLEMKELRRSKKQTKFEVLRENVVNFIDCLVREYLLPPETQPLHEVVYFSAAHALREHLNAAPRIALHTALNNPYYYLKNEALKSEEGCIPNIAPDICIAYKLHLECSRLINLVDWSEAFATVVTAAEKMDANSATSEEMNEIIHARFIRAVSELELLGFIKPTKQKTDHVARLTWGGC
inactive: erlotinib -0.006 | [1] -0.048 | [2] -0.046 | [3] 0.004 | [4] 0.053 | [5] -0.011 | [6] -0.045 | [7] -0.015 | [8] -0.007 | IRAK-1-4 Inhibitor I -0.008

MYCBP2 (UniProt O75592)
inactive: erlotinib 0.01 | [1] 0 | [2] 0.031 | [3] 0.008 | [4] -0.008 | [5] 0.031 | [6] -0.023 | [7] 0.004 | [8] 0.03 | IRAK-1-4 Inhibitor I 0.022

NIT2 (UniProt Q9NQR4)
inactive: erlotinib -0.048 | [1] 0.001 | [2] 0.014 | [3] 0.009 | [4] 0.007 | [5] -0.03 | [6] 0.032 | [7] -0.006 | [8] 0.015 | IRAK-1-4 Inhibitor I 0.067

NOSTRIN (UniProt Q8IVI9)
inactive: erlotinib -0.031 | [1] 0.032 | [2] 0.132 | [3] 0.072 | [4] -0.008 | [5] -0.013 | [6] 0.07 | [7] -0.055 | [8] -0.065 | IRAK-1-4 Inhibitor I 0.001

NTPCR (UniProt Q9BSD7)
Chain of UniProt Q9BSD7 (Q9BSD7 whole entry, looked up): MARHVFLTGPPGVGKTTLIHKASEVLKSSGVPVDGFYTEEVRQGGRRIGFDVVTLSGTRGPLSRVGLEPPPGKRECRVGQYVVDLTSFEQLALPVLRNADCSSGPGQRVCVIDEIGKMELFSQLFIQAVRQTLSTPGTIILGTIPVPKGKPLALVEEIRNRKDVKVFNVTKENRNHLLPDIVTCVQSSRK
inactive: erlotinib 0.015 | [1] -0.263 | [2] -0.007 | [3] 0.065 | [4] 0.031 | [5] 0.018 | [6] -0.045 | [7] 0.025 | [8] 0.046 | IRAK-1-4 Inhibitor I -0.011

NUDT4 isoform 2 (UniProt Q9NZJ9)
inactive: erlotinib 0.023 | [1] 0.015 | [2] 0.05 | [3] -0.048 | [4] 0.015 | [5] -0.007 | [6] -0.005 | [7] -0.069 | [8] 0.032 | IRAK-1-4 Inhibitor I -0.006

MTMR6 (UniProt Q9Y217)
inactive: erlotinib 0.01 | [1] 0.044 | [2] 0.002 | [3] -0.008 | [4] -0.004 | [5] -0.009 | [6] -0.052 | [7] -0.013 | [8] 0.015 | IRAK-1-4 Inhibitor I -0.013

NSA2 (UniProt O95478)
inactive: erlotinib -0.015 | [1] -0.15 | [2] 0.009 | [3] -0.102 | [4] -0.05 | [5] -0.002 | [6] -0.016 | [7] 0.157 | [8] 0.109 | IRAK-1-4 Inhibitor I -0.006
